# Shown are actives, neighbours in structure and some others; about 27% of the full set was active somewhere.
# Cav32 inh: blocks human Cav3.2 T-type calcium channel. 100,000 compounds, 4% hits. O95180. Cav3.2-expressing cells, Fluo-4 calcium fluorescence FDSS; active compounds read low. B-score at 10 µM;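 active means single-dose well whose peak fluorescence ratio is a statistical outlier from its plate by either plate-standardised score or position-corrected B-score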
# CYP2C9 inhib: human CYP2C9 inhibition; inhibition, % at 5 µM; CYP2C9 Supersomes, luciferin-H conversion, luminescence; 96,000 compounds, 20% hits; P11712;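 active means blocking of liver enzyme CYP2C9 beyond about 50% at 5 µM, limit read from the data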
# CYP2C19 inh: blocks human cytochrome P450 2C19; P33261; CYP2C19 Supersomes, luciferin-H EGE luminescence, 30 min; inhibition, % at 5 µM; 96,000 compounds, 21% hits; AID 778;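 active means CYP2C19 inhibition above a set limit at 5 µM in the primary screen, cut at about 50% in these data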;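 further: plate controls were negative control wells for no effect and 2.5 mM tranylcypromine positive control for full effect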
# CYP2C19 activ: increases human CYP2C19 enzyme activity. P33261. recombinant CYP2C19, luciferin-H EGE luminescence; active compounds read high; 0 = fully inhibited enzyme, 1 = untreated enzyme. activation factor at 5 µM. 96,000 tested, under 10 active;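 active means activation factor of at least 2 at 5 µM in the primary screen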;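 further: 0 = wells with 2.5 mM tranylcypromine and 1 = vehicle-only wells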
# CYP2C9 act: increases human cytochrome P450 2C9 activity. P11712. recombinant CYP2C9, luciferin-H conversion, luminescence; active compounds read high; factor 1 = untreated enzyme, 0 = blocked. activation factor at 5 µM. 96,000 compounds, 1.4% hits;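 active means activation factor of 2 or more for CYP2C9 at a 5 µM dose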;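 further: 0 = sulfaphenazole-blocked wells and 1 = vehicle-only wells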
# * hit, by the source's call; . = no result shown.
SMILES,Cav32 inh,CYP2C9 inhib,CYP2C19 inh,CYP2C19 activ,CYP2C9 act
CS(=O)(=O)N(Cc1ccccc1)c1ccc(C(=O)Nc2cccnc2)cc1,0.093,.,.,.,.
CCc1cccc(NC(=O)CCc2nc(-c3cccs3)no2)c1,-7.1*,83*,93*,0.1,0.2
CCOC(=O)CSc1nc2ccccc2c(=O)n1CCC(=O)NCCc1ccc(OC)c(OC)c1,-0.29,65*,60*,0.4,0.3
C=C1CCN([C@H](C(=O)O)C(C)C)S(=O)(=O)c2ccccc21,0.32,.,.,.,.
Cn1c(=O)cc(OCC(=O)NCCCN2CCN(c3ccccc3F)CC2)c2ccccc21,1.3,-8,-2,1,1.1
COc1ccc(-c2csc(N3CCC(C(N)=O)(N4CCCCC4)CC3)n2)cc1,-1,15,-16,1.2,0.8
CCOc1ccccc1N(CC(=O)Nc1ccc2c(c1)OCO2)S(C)(=O)=O,0.35,32,12,0.9,0.7
CCCN(CCC)S(=O)(=O)c1ccc(C(=O)Nc2nnc(CSC)o2)cc1,-1.5,18,1,1,0.8
COc1cc2c(c(OC)c1)C(c1ccncc1)CC(=O)N2 (stereo not given),0.99,90*,76*,0.2,0.1
Cc1nc(C(=O)Nc2cc(F)cc(Cl)c2)sc1C1(C)CC(c2ccccc2)=NO1 (stereo not given),0.76,.,.,.,.
O=C(NC1CCCCC1)C1CCCN1S(=O)(=O)c1cccc2nsnc12 (stereo not given),0.58,54*,41,0.6,0.5
O=c1oc2ccccc2c(Nc2cccc(O)c2)c1[N+](=O)[O-],0.64,18,91*,0.1,0.8
CCN(CC)c1ccc(NC(=O)CN2CCN(c3ccccc3F)CC2)cc1,-1.4,46,55*,0.4,0.5
Cc1ccc(C)c(NC(=S)NC(NC(=O)N(C)C)C(Cl)(Cl)Cl)c1 (stereo not given),0.058,78*,70*,0.3,0.2
O=C(NCCSc1c[nH]c2ccccc12)c1ccco1,-0.041,62*,19,0.8,0.4
Cc1nnc(NC(=O)c2ccc(S(=O)(=O)N(C)Cc3ccccc3)cc2)o1,0.41,78*,-11,1.1,0.2
COc1ccc(O)c(/C=N/c2sc(C)c(C)c2C#N)c1,-0.41,-2,15,0.9,1
CCOC(=O)C(C)c1ccc2cc(OC)ccc2c1 (stereo not given),-1.7,-28,52*,0.5,1.3
CC1CCc2nn(CC(=O)NCCN3CCCCC3C)cc2C1 (stereo not given),0.68,-1,10,0.9,1
Cc1ccc(C2(C)NC(=O)N(CC(=O)Nc3ccc4c(c3)OCO4)C2=O)cc1 (stereo not given),-2.1,82*,36,0.6,0.2
CCOc1ccc2[nH]c(=O)c(C(c3nnnn3Cc3ccco3)N3CCC(C)CC3)cc2c1 (stereo not given),.,40,62*,0.4,0.6
Cc1ccc(C)c(NC(=S)NNC(=O)c2csc(C(C)C)c2)c1,-3.9,.,.,.,.
CCCCn1c(SCc2nc(N)nc(Nc3ccccc3C)n2)nc2ccccc2c1=O,-1.9,99*,87*,0.1,0
O=C1N=C(N2CCC(Cc3ccccc3)CC2)S/C1=C/c1cn[nH]c1-c1ccccc1,.,60*,48,0.5,0.4
CC(C)C(=O)N(Cc1cc2ccccc2[nH]c1=O)C(C)(C)C,0.61,15,20,0.8,0.8
SMILES,Cav32 inh,CYP2C9 inhib,CYP2C19 inh,CYP2C19 activ,CYP2C9 act
CCc1ccc(N=CC23c4ccccc4C(c4ccccc42)C2C(=O)N(c4ccc(OC)cc4)C(=O)C23)cc1 (stereo not given),-1.8,3,29,0.7,1
O=C(Nc1ccc(CN2CCOCC2)cc1)c1ccc(-c2ccc(Br)cc2)o1,1.4,23,18,0.8,0.8
CCOc1ccc2noc3c2c1C(=O)c1ccccc1-3,-5.7*,3,-8,1.1,1
CCC(Sc1nc2cc(OC)c(OC)cc2c(=O)n1Cc1ccco1)C(=O)NCCOC (stereo not given),2.5,29,4,1,0.7
CC(C)C(=O)N(c1cc2sc(=O)oc2c2ccccc12)S(=O)(=O)c1cccs1,-0.0087,28,15,0.8,0.7
NC(=O)C1CCN(C(=O)Nc2ccccc2)CC1,-0.1,-13,-16,1.2,1.1
Cc1ccccc1OCC(=O)N1N=C(C(F)(F)F)CC1(O)C(C)(C)C (stereo not given),-8.2*,.,.,.,.
CC(=O)C1=C(C)OC(N)=C(C#N)C1c1ccncc1 (stereo not given),0.0062,17,2,1,0.8
N#CC1=C(N)Oc2cc(N)ccc2C1C1CC=CCC1 (stereo not given),-0.98,76*,89*,0.1,0.2
CC1C(=O)Nc2ccccc2N1C(=O)C1CC1 (stereo not given),0.39,-4,-2,1,1
COc1cc(NC(=O)CN2c3ccccc3CC2C)cc(OC)c1OC (stereo not given),0.76,81*,69*,0.3,0.2
COC(=O)C1=C(C(=O)OC)[C@@H]2N(C)c3ccccc3[C@@]23C[C@@H](C(=O)OC)N(C(=O)COCc2ccccc2)C3=N1,0.042,.,.,.,.
O=[N+]([O-])c1cc(F)c(N2CCCCC2)cc1N1CCOCC1,0.67,44,25,0.7,0.6
CCC(NC(=O)Cn1cnc2c(=O)n(C)c(=O)n(C)c21)c1ccccc1 (stereo not given),0.65,.,.,.,.
COc1ccc(C2CC(=O)C3=C(C2)NC(C)=C(C#N)C3c2ccc(N(C)C)cc2)cc1 (stereo not given),-0.75,87*,64*,0.4,0.1
CSc1cccc(-n2cc(-c3ccc4c(c3)OCO4)[nH]c2=O)c1,-2.2,17,33,0.7,0.8
COC(=O)Nc1ccc(S(=O)(=O)Nc2ccc(O)cc2)cc1,0.4,.,.,.,.
CCCc1cc(=O)[nH]c(SCC(=O)N2CCN(c3ccc(F)cc3)CC2)n1,0.12,-8,-4,1,1.1
O=C(Nc1nccs1)c1cccc(S(=O)(=O)N2CCCCC2)c1,-0.48,68*,94*,0.1,0.3
Cc1c(NC(=O)c2cc3nc(-c4ccc(Cl)cc4)cc(C(F)(F)F)n3n2)c(=O)n(-c2ccccc2)n1C,-0.31,.,.,.,.
O=C(Nc1ccc2c(c1)OCO2)c1noc2c1CCCCC2,-1.3,89*,22,0.8,0.1
Cc1nn(-c2ccccc2)c2c1C(c1ccco1)C(C#N)=C(N)O2 (stereo not given),0.88,79*,27,0.7,0.2
COc1cccc(NC(=O)CSCC(=O)O)c1,-0.17,12,12,0.9,0.9
O=S(=O)(NCc1ccccc1)c1ccc(S(=O)(=O)N(Cc2cccs2)CC2CCCO2)cc1 (stereo not given),0.2,28,1,1,0.7
C[C@H](CO)NC(=O)[C@@H]1C[C@H]1[C@@H](NP(=O)(c1ccccc1)c1ccccc1)c1ccccc1,-0.58,.,.,.,.
CC(Sc1nnc(-c2cccs2)n1-c1ccccc1)C(=O)NCc1ccc2c(c1)OCO2 (stereo not given),-0.16,93*,75*,0.3,0.1

# Compound activity: PubChem, several laboratories
